In paper PMC7862700, “An all-to-all approach to the identification of sequence-specific readers for epigenetic DNA modifications on cytosine”:

Legend:
Assay in all cases: DAPPL (digital affinity profiling via proximity ligation, sequencing); 10 mM Tris-HCl pH 7.5, 50 mM NaCl, 1 mM DTT, 4% glycerol, room temperature, 30 min; GST-TFs on glutathione beads, 16-mer random dsDNA library, 0.1% formaldehyde crosslink after washing; high values mean tight binding
FLI1 = target: T1, FLI1 (Homo sapiens, UniProt Q01543 1-452); settings: protein: recombinant; tags: N-terminal GST; dsDNA, one strand shown
T1 sequence: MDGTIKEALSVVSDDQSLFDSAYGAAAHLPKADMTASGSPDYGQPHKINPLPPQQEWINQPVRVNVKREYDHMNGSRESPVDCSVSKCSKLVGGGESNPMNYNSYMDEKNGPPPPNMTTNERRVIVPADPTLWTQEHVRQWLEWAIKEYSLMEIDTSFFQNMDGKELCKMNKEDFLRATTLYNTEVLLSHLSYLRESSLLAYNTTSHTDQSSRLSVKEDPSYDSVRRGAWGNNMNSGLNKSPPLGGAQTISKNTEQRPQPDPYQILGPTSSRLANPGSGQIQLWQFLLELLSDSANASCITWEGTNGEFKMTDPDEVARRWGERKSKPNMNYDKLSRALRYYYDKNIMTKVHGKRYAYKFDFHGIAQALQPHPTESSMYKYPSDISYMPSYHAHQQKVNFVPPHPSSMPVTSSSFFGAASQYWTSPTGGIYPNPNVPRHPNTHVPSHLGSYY
In short: (§1)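 A tag-only sample was pooled with DNA-barcoded human transcription factors that had been expressed in yeast as GST fusions and captured on glutathione beads. The pools were incubated for 30 min at room temperature with 200 nmole of a random double-stranded 16-mer DNA library in Tris/NaCl/DTT/glycerol buffer, then washed, crosslinked with 0.1% formaldehyde, proximity-ligated (BsaI/T4 ligase, 1 h, 37 °C), PCR-amplified and sequenced on an Illumina NextSeq500. Binding signal is each hexamer's read frequency for a factor divided by its frequency for the tag-only sample.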

ELK1 = target: T2, ELK1 (Homo sapiens, UniProt P19419 1-428); settings: protein: recombinant; tags: N-terminal GST; dsDNA, one strand shown
T2 sequence: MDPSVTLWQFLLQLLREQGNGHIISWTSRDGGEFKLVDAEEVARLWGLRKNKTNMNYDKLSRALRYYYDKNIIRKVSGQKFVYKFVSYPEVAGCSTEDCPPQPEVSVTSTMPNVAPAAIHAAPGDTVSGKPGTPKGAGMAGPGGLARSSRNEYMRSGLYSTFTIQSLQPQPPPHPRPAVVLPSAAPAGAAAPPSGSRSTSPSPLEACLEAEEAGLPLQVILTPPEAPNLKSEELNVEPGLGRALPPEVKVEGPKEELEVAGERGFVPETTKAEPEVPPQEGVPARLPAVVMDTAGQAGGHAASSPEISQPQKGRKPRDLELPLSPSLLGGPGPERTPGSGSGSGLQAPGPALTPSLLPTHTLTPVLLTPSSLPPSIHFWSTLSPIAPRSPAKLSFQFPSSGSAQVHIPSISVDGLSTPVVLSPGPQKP
In short: as §1

GABPA = target: T3, GABPA (Homo sapiens, UniProt Q06546 1-454); settings: protein: recombinant; tags: N-terminal GST; dsDNA, one strand shown
T3 sequence: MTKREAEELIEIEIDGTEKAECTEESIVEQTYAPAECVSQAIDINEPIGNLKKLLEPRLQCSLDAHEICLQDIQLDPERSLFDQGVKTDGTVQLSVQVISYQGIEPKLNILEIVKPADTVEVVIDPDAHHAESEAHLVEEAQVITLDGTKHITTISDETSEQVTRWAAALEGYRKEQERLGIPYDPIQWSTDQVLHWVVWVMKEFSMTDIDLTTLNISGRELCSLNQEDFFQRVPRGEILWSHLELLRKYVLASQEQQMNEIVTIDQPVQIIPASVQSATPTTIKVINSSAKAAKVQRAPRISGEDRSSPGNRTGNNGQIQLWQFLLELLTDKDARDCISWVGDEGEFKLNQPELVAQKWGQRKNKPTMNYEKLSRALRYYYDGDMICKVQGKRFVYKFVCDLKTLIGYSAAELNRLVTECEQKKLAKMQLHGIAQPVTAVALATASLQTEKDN
In short: as §1

ERG = target: T4, ERG (Homo sapiens, UniProt P11308 1-479); settings: protein: recombinant; tags: N-terminal GST; dsDNA, one strand shown
T4 sequence: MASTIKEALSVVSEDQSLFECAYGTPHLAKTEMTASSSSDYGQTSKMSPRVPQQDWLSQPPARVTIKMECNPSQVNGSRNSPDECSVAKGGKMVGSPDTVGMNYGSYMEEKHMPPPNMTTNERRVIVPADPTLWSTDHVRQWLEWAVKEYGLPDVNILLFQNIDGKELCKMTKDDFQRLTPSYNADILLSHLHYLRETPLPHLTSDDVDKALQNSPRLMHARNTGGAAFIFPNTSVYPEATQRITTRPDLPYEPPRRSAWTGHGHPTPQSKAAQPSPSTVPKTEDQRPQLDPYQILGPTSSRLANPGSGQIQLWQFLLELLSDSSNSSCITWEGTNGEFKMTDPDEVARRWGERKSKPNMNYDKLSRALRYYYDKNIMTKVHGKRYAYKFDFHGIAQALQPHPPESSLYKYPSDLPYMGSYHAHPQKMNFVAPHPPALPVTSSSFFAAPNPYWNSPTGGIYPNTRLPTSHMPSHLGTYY
In short: as §1

ELF1 = ELF1 (Homo sapiens, UniProt P32519 1-619); settings: protein: recombinant; tags: N-terminal GST; dsDNA, one strand shown
Chain of ELF1 (P32519 whole entry): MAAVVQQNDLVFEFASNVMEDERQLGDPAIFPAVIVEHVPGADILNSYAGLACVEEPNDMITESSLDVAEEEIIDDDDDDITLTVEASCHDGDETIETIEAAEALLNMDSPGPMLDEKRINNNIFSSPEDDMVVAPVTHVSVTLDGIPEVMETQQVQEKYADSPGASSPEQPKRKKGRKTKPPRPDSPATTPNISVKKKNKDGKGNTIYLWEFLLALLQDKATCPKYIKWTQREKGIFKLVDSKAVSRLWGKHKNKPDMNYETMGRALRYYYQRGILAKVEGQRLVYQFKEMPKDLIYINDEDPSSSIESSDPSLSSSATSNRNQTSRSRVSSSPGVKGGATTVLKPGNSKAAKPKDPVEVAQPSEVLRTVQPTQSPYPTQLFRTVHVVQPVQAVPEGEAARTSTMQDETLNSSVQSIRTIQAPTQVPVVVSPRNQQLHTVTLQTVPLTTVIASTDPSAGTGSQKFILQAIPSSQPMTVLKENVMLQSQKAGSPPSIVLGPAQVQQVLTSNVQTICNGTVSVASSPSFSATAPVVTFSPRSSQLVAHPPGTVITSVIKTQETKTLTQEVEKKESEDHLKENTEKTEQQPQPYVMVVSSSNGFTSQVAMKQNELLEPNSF
In short: as §1

EHF = target: T5, EHF (Homo sapiens, UniProt Q9NZC4 1-300); settings: protein: recombinant; tags: N-terminal GST; dsDNA, one strand shown
T5 sequence: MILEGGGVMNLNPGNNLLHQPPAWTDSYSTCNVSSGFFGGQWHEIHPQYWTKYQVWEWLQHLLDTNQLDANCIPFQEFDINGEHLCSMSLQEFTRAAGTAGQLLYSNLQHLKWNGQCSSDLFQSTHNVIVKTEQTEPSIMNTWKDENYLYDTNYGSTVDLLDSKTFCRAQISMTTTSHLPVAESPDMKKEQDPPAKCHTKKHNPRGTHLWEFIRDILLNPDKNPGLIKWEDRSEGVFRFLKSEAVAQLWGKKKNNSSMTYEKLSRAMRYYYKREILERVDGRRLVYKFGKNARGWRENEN
In short: as §1

SPI1 = SPI1 (Homo sapiens, UniProt P17947 1-270); settings: protein: recombinant; tags: N-terminal GST; dsDNA, one strand shown
In short: as §1

SPIB = SPIB (Homo sapiens, UniProt Q01892 1-262); settings: protein: recombinant; tags: N-terminal GST; dsDNA, one strand shown
Chain of SPIB (Q01892 whole entry): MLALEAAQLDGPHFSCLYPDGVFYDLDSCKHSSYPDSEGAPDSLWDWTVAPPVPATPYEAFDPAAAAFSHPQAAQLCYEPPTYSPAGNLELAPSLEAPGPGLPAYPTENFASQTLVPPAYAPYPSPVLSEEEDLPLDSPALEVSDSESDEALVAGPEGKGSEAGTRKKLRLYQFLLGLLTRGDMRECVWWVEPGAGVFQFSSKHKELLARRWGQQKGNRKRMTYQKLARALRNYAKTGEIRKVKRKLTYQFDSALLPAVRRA
In short: as §1

ELK3 = target: T6, ELK3 (Homo sapiens, UniProt P41970 1-407); settings: protein: recombinant; tags: N-terminal GST; dsDNA, one strand shown
T6 sequence: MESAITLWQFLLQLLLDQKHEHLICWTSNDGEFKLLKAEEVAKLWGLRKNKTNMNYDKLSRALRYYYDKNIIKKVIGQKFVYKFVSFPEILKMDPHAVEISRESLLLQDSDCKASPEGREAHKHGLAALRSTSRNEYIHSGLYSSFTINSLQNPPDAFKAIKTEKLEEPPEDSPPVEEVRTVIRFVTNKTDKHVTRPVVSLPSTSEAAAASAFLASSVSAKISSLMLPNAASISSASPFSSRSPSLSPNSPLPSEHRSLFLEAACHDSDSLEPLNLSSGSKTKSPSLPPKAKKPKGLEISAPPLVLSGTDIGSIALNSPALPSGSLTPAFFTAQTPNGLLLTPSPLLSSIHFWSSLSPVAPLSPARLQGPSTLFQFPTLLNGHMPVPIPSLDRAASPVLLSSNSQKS
In short: as §1

FEV = target: T7, FEV (Homo sapiens, UniProt Q99581 1-238); settings: protein: recombinant; tags: N-terminal GST; dsDNA, one strand shown
T7 sequence: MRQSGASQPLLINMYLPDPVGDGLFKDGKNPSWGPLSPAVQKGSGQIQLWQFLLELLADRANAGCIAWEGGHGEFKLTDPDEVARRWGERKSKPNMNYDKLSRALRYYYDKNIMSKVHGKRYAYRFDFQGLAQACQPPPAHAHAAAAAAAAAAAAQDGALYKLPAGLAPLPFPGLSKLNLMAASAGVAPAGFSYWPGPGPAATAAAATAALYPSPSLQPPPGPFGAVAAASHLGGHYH
In short: as §1

ETV5 = ETV5 (Homo sapiens, UniProt P41161 1-510); settings: protein: recombinant; tags: N-terminal GST; dsDNA, one strand shown
Chain of ETV5 (P41161 whole entry): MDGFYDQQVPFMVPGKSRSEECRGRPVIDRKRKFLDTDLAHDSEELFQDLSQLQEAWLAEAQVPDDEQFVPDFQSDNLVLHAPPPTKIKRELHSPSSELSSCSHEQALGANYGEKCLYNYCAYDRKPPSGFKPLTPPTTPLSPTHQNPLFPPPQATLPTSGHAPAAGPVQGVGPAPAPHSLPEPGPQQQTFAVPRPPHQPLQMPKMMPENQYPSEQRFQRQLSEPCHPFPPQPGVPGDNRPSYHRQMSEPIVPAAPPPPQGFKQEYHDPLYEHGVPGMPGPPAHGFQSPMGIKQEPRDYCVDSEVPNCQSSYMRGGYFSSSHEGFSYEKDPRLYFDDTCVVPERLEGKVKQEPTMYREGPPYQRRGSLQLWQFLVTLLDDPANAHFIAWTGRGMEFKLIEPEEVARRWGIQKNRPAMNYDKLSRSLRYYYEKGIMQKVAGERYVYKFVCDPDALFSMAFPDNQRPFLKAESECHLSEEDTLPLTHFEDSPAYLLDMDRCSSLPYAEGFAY
In short: as §1

HSF1 = HSF1 (Homo sapiens, UniProt Q00613 1-529); settings: protein: recombinant; tags: N-terminal GST; chain copies: 3; dsDNA, one strand shown
Chain of HSF1 (Q00613 whole entry): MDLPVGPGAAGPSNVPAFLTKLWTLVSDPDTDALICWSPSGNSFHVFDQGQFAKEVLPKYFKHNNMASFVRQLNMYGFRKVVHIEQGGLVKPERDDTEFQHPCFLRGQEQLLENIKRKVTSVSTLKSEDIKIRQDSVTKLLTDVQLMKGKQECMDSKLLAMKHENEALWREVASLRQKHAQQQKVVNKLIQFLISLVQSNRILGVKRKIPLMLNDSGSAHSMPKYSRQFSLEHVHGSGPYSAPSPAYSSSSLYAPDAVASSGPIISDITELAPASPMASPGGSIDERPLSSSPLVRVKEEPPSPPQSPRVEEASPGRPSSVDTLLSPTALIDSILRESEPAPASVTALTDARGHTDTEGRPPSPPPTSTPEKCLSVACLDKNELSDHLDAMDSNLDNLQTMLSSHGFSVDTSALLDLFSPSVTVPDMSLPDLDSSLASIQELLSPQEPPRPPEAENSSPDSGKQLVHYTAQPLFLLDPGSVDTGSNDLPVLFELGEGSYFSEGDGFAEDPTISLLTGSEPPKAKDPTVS
In short: as §1

SPIC = target: T8, SPIC (Homo sapiens, UniProt Q8N5J4 1-248); settings: protein: recombinant; tags: N-terminal GST; dsDNA, one strand shown
T8 sequence: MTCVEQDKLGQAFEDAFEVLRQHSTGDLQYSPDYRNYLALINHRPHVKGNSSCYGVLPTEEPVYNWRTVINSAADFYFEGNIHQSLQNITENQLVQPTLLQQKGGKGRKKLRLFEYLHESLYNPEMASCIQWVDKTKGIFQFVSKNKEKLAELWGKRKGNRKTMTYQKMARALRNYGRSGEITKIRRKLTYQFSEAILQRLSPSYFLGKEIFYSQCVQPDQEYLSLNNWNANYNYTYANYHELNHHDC
In short: as §1

ELF4 = ELF4 (Homo sapiens, UniProt Q99607 1-663); settings: protein: recombinant; tags: N-terminal GST; dsDNA, one strand shown
Chain of ELF4 (Q99607 whole entry): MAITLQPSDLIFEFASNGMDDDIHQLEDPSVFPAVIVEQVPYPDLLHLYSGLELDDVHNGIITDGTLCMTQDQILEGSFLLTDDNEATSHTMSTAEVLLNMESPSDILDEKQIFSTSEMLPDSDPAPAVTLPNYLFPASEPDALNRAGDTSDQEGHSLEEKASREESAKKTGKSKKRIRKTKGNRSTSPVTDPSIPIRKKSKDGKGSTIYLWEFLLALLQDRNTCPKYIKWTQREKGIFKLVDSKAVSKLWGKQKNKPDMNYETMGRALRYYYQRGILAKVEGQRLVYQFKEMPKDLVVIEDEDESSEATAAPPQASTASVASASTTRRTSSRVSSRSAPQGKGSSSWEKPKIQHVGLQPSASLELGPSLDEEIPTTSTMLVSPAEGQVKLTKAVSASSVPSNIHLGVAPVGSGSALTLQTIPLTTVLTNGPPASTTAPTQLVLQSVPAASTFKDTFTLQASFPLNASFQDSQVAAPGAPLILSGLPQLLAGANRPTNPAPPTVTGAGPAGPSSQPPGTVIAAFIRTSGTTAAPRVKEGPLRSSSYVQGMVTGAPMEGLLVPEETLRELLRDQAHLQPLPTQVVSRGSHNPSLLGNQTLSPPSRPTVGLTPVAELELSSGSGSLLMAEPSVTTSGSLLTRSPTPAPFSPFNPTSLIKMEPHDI
In short: as §1

ELK4 = target: T9, ELK4 (Homo sapiens, UniProt P28324-2 1-405); settings: protein: recombinant; tags: N-terminal GST; dsDNA, one strand shown
T9 sequence: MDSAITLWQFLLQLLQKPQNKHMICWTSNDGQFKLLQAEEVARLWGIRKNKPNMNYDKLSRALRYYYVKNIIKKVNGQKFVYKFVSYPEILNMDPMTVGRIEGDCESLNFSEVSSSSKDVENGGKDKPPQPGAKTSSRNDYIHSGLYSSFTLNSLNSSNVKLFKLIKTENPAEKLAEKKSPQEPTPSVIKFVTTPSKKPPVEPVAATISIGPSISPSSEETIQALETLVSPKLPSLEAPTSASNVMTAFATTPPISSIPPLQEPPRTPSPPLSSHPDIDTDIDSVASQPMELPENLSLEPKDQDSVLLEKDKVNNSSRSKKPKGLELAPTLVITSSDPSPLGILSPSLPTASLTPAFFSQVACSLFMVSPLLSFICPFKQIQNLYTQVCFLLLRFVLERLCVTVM
In short: as §1

ETV2 = target: T10, ETV2 (Homo sapiens, UniProt O00321 1-342); settings: protein: recombinant; tags: N-terminal GST; dsDNA, one strand shown
T10 sequence: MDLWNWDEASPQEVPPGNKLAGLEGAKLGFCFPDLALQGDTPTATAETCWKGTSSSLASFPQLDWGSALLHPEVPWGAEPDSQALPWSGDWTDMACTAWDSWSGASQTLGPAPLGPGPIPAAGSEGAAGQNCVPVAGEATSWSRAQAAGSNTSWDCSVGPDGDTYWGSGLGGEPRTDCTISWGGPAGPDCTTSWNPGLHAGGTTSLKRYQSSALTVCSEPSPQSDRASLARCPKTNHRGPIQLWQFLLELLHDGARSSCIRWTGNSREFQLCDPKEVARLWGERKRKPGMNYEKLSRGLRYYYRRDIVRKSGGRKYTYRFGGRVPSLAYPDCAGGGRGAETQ
In short: as §1

ELF3 = target: T11, ELF3 (Homo sapiens, UniProt P78545 1-371); settings: protein: recombinant; tags: N-terminal GST; dsDNA, one strand shown
T11 sequence: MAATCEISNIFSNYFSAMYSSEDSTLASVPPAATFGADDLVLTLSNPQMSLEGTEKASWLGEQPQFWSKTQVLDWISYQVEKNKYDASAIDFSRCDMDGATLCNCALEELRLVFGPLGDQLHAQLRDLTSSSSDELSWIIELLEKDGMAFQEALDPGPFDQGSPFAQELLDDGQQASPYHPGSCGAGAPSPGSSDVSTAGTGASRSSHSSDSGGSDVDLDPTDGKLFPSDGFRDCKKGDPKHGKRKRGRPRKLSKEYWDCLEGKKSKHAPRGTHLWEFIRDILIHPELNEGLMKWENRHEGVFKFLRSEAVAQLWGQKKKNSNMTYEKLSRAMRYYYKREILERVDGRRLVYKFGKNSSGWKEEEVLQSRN
In short: as §1

CRX = CRX (Homo sapiens, UniProt O43186 1-299); settings: protein: recombinant; tags: N-terminal GST; dsDNA, one strand shown
Chain of CRX (O43186 whole entry): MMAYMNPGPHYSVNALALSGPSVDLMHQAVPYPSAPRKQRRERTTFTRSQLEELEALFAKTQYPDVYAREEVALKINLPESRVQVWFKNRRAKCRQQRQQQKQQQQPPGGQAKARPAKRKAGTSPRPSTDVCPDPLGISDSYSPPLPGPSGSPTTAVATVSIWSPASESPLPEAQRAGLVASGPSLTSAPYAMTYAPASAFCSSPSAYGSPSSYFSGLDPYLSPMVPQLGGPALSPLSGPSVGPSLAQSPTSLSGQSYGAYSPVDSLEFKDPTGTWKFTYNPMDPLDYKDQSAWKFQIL
In short: as §1

ETV1 = ETV1 (Homo sapiens, UniProt P50549 1-477); settings: protein: recombinant; tags: N-terminal GST; dsDNA, one strand shown
Chain of ETV1 (P50549 whole entry): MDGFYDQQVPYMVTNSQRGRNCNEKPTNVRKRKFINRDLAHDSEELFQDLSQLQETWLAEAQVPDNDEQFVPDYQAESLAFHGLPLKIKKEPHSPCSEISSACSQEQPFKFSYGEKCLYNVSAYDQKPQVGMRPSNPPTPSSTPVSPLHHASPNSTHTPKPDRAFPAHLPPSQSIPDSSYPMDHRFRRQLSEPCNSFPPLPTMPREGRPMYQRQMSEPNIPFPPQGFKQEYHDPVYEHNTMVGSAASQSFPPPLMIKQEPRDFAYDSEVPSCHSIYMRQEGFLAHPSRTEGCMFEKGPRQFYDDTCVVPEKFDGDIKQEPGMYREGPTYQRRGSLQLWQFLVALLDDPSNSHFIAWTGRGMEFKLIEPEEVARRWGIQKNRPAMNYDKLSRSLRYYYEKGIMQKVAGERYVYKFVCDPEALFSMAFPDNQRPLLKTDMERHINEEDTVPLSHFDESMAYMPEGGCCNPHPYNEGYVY
In short: as §1

## ACTCTA
FLI1
  binding signal: 1.42 fold enrichment (6-mer frequency, TF over GST control)
ELK1
  binding signal: 1.46 fold enrichment (6-mer frequency, TF over GST control)
GABPA
  binding signal: 1.52 fold enrichment (6-mer frequency, TF over GST control)
ERG
  binding signal: 1.39 fold enrichment (6-mer frequency, TF over GST control)
ELF1
  binding signal: 1.52 fold enrichment (6-mer frequency, TF over GST control)
EHF
  binding signal: 1.56 fold enrichment (6-mer frequency, TF over GST control)
SPI1
  binding signal: 1.5 fold enrichment (6-mer frequency, TF over GST control)
SPIB
  binding signal: 1.45 fold enrichment (6-mer frequency, TF over GST control)
ELK3
  binding signal: 1.38 fold enrichment (6-mer frequency, TF over GST control)
FEV
  binding signal: 1.45 fold enrichment (6-mer frequency, TF over GST control)
ETV5
  binding signal: 1.48 fold enrichment (6-mer frequency, TF over GST control)
HSF1
  binding signal: 1.63 fold enrichment (6-mer frequency, TF over GST control)
SPIC
  binding signal: 1.63 fold enrichment (6-mer frequency, TF over GST control)
ELF4
  binding signal: 1.41 fold enrichment (6-mer frequency, TF over GST control)
ELK4
  binding signal: 1.43 fold enrichment (6-mer frequency, TF over GST control)
ETV2
  binding signal: 1.41 fold enrichment (6-mer frequency, TF over GST control)
ELF3
  binding signal: 1.36 fold enrichment (6-mer frequency, TF over GST control)
CRX
  binding signal: 1.52 fold enrichment (6-mer frequency, TF over GST control)
ETV1
  binding signal: 1.42 fold enrichment (6-mer frequency, TF over GST control)
